{"source": "paper PMC4336329", "about": "(PLoS ONE, 2015)", "note": "In all, about 310,000 compounds went through this assay and about 14,000 (4.5%) showed an effect of 50% or more. The effect is printed as a negative number. The sample holds strong results, similar compounds and a random draw of the others, so the mix is not that of the screen.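 Further: peak tail current of the secondary pulse compared with the same well before compound.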", "data": [{"molecular_target": "human ether-à-go-go-related gene (hERG) potassium channel (human, UniProt Q12809)", "sequence (Q12809 whole entry, looked up)": "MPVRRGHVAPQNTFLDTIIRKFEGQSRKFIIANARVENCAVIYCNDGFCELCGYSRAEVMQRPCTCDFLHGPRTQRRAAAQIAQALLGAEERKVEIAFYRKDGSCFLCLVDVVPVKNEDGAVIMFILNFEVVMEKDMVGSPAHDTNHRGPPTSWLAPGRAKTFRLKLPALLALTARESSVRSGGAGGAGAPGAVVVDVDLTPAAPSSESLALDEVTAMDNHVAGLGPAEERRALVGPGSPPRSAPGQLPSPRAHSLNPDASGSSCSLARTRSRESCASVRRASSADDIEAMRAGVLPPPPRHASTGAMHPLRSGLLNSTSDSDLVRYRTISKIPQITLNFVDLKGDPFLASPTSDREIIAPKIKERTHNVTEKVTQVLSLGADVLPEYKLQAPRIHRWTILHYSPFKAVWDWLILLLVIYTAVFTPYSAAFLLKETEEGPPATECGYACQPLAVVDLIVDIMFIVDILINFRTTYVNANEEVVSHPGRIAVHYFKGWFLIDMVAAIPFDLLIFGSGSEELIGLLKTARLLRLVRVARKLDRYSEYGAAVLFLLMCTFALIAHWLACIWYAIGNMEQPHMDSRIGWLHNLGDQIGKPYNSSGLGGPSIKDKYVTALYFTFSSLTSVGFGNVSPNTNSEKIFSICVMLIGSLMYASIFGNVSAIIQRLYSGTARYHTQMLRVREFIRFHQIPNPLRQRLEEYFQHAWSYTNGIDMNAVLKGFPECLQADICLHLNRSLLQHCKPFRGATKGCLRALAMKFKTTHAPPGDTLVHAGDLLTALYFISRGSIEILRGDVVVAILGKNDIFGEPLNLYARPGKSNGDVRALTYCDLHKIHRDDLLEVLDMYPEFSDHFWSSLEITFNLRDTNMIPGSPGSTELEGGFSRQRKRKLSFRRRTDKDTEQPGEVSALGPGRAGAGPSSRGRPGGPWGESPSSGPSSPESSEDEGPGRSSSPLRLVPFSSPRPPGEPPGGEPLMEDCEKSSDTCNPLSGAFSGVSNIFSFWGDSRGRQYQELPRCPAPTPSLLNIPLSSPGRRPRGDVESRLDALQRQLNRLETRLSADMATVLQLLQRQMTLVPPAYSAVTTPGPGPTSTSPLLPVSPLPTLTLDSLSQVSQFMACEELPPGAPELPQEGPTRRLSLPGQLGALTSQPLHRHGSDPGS", "assay": "primary screen, population patch clamp on CHO cells stably expressing hERG; higher = less effect of the substance", "units": {"hERG current change (%, negative = inhibition) at 10uM": "%"}, "values": [{"smiles": "COc1ccc(CNC(=O)C2CCC(CNS(=O)(=O)c3cccs3)CC2)cc1", "note": "(centres unmarked)", "hERG current change (%, negative = inhibition) at 10uM": -18.9}, {"smiles": "CCCN(CC(=O)Nc1ccccc1OC)C(=O)c1ccc(S(=O)(=O)Nc2ccccc2)cc1", "hERG current change (%, negative = inhibition) at 10uM": -53.4}, {"smiles": "CCc1cc(C(=O)N(C)CC(=O)Nc2c(Cl)cccc2Cl)sc1C", "hERG current change (%, negative = inhibition) at 10uM": -2.89}, {"smiles": "OCC1(Cc2ccc(F)cc2F)CCCN(CCCc2ccccc2)C1", "note": "(centres unmarked)", "hERG current change (%, negative = inhibition) at 10uM": -82.9}, {"smiles": "COc1ccccc1CNC(=O)c1cc(-c2ccncc2)nc2c(Cl)cccc12", "hERG current change (%, negative = inhibition) at 10uM": 10.5}, {"smiles": "CCOC(=O)c1c(C)nn(-c2ccc(NC(=O)c3cccs3)cc2)c1C", "hERG current change (%, negative = inhibition) at 10uM": 16.8}, {"smiles": "CC(=O)OC1COC(n2ccc3cc([N+](=O)[O-])ccc32)C(OC(C)=O)C1OC(C)=O", "note": "(centres unmarked)", "hERG current change (%, negative = inhibition) at 10uM": -12.2}, {"smiles": "Cc1c(C)n(Cc2ccc(F)cc2)c2ccc(C(=O)NCCN3CCOCC3)cc12", "hERG current change (%, negative = inhibition) at 10uM": -19.2}, {"smiles": "CSc1ccccc1OCc1cc(C(=O)N2CCC[C@H]2C(N)=O)no1", "hERG current change (%, negative = inhibition) at 10uM": 5.26}, {"smiles": "COC(=O)[C@@]1(Cc2ccc(F)cc2)[C@H]2c3cc(C(=O)N4CCCC4)n(CCc4c[nH]c5ccc(OC)cc45)c3C[C@H]2CN1C(=O)c1ccccc1", "hERG current change (%, negative = inhibition) at 10uM": 3.92}, {"smiles": "Cc1ccc2c(c1)C1CN(C)CCC1N2CC(=O)N(C)c1ccccc1", "note": "(centres unmarked)", "hERG current change (%, negative = inhibition) at 10uM": 6.34}, {"smiles": "COc1ccc(C(=O)NCc2nnc(SCC(=O)Nc3cccc(OC)c3)o2)cc1", "hERG current change (%, negative = inhibition) at 10uM": -1.25}, {"smiles": "COc1ccc(Cn2c(=O)c3[nH]cnc3n(-c3ccccc3C)c2=O)cc1", "hERG current change (%, negative = inhibition) at 10uM": 7.7}, {"smiles": "CCn1cc(C(=O)N2CCN(c3cccc(C)c3C)CC2)c(=O)c2ccc(C)nc21", "hERG current change (%, negative = inhibition) at 10uM": -12.9}, {"smiles": "Cn1nnc(NC(=O)c2ccc3ccccc3c2)n1", "hERG current change (%, negative = inhibition) at 10uM": 5.99}, {"smiles": "O=C(O)c1cc(S(=O)(=O)N2CCCCCC2)ccc1Cl", "hERG current change (%, negative = inhibition) at 10uM": 20}, {"smiles": "COc1ccc(N2CC(C(=O)Nc3nc4ccccc4s3)CC2=O)cc1", "note": "(centres unmarked)", "hERG current change (%, negative = inhibition) at 10uM": -48.9}, {"smiles": "CCOc1ccc(N(CC(=O)Nc2c(C)n(C)n(-c3ccccc3)c2=O)S(=O)(=O)c2ccc(F)cc2)cc1", "hERG current change (%, negative = inhibition) at 10uM": -17.6}, {"smiles": "O=C(O)CCC(=O)N1N=C(c2ccco2)CC1c1ccco1", "note": "(centres unmarked)", "hERG current change (%, negative = inhibition) at 10uM": -78.1}, {"smiles": "COc1ccc(NC(=O)C2CCN(C(=O)c3ccco3)CC2)c(OC)c1", "hERG current change (%, negative = inhibition) at 10uM": 22.3}, {"smiles": "CC1CCN(CCCn2c(=S)[nH]c3ccccc3c2=O)CC1", "hERG current change (%, negative = inhibition) at 10uM": -56.9}, {"smiles": "c1ccc2c(Nc3nc4c(s3)CCCC4)cccc2c1", "hERG current change (%, negative = inhibition) at 10uM": 2.23}, {"smiles": "Cc1cccc(CSc2ccc3nnc(-c4cccnc4)n3n2)c1", "hERG current change (%, negative = inhibition) at 10uM": -66.5}, {"smiles": "CCCn1c2ccccc2c2cnn(CC(=O)NCCCN3CCCCC3CC)c(=O)c21", "note": "(centres unmarked)", "hERG current change (%, negative = inhibition) at 10uM": -62.2}, {"smiles": "CC(C)(C)n1nnnc1C(c1cccnc1)N1CCN(C2CCCCC2)CC1", "note": "(centres unmarked)", "hERG current change (%, negative = inhibition) at 10uM": -2.19}, {"smiles": "Cc1cc(C)cc(NC(=O)CSc2nnc(-c3ccncc3)o2)c1", "hERG current change (%, negative = inhibition) at 10uM": -22.8}, {"smiles": "Nc1cc(C(=O)N/N=C/c2cccc([N+](=O)[O-])c2)n[nH]c1=O", "hERG current change (%, negative = inhibition) at 10uM": 7.18}, {"smiles": "Cc1cc(C)cc(N2C(=O)CC(N(C(=O)c3ccco3)c3cc(C)cc(C)c3)C2=O)c1", "note": "(centres unmarked)", "hERG current change (%, negative = inhibition) at 10uM": 12.8}, {"smiles": "S=C(NCc1ccccc1)N1CCN(C2CCCCC2)CC1", "hERG current change (%, negative = inhibition) at 10uM": -62.6}]}]}
